One assay deals with TAB109. As to the kind of experiment: qHTS profiling for inhibitors of Plasmodium falciparum proliferation (AID 504749). Also: nearly all actives have a fitted effect of over 60% in size. Also: potency is read from the fitted curve at half-maximal effect. To be noted: P. falciparum in erythrocytes, SYBR Green DNA, 72 h; series mostly up to 28.7 µM. Put shortly: (§1)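 Quantitative HTS: compounds pinned into medium, infected erythrocytes added (0.3% parasitemia, 2.5% hematocrit), 72 h culture at 37 C under 5% CO2. Saponin/Triton lysis with SYBR Green I, overnight RT, then fluorescence read.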

The subject of the next assay is TAB113. The description is as above. To be noted: P. falciparum in erythrocytes, SYBR Green DNA, 72 h; series mostly up to 28.7 µM. Summed up: as §1
For a further assay, the system named is TAB165. The description is as above. To be noted: P. falciparum in erythrocytes, SYBR Green DNA, 72 h; series mostly up to 28.7 µM. Summed up:
as §1

The test system of another assay is W2. Described as above. To be noted: P. falciparum in erythrocytes, SYBR Green DNA, 72 h; series mostly up to 28.7 µM. Put shortly:
as §1

The subject of another assay is CRL-7250. Put plainly: Cytotoxic Profiling of Annotated Libraries Using Quantitative High-Throughput Screening (AID 1296008). Also: nearly all actives have a fitted effect of over 60% in size. As to max response: % is scaled to controls: 0 for no effect and ±100 for the full control effect. To be noted: Five cell lines viability, CellTiter-Glo ATP luminescence, 48-72 h; max response: hits give low values. Put shortly:
(§2)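 Compounds were pin-transferred onto cells and incubated 48 or 72 hr at 37 degree Celsius, 95% humidity. CellTiter-Glo was added, plates sat 10 min at room temperature, then ATP-coupled luminescence was imaged as the viability read-out.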

Assay [1] relates to HaCat. Described as above. The settings on record: Five cell lines viability, CellTiter-Glo ATP luminescence, 48-72 h; max response: hits give low values. Summed up: as §2
In general terms: ATP-based viability assays read luminescence as a measure of living cells.

Another assay has as its system KB-3-1. The description is as above. The settings on record: Five cell lines viability, CellTiter-Glo ATP luminescence, 48-72 h; max response: hits give low values. Summed up:
as §2

The test system of assay [2] is NIH3T3. The description is as above. To be noted: Five cell lines viability, CellTiter-Glo ATP luminescence, 48-72 h; max response: hits give low values. Summed up:
as §2

A further assay has as its system MCC-13. Put plainly: qHTS assay to identify novel small-molecules to repurpose for Merkel cell carcinoma treatment (AID 1296009). Also: nearly all actives have a fitted effect of over 60% in size. Also: potency is read from the fitted curve at half-maximal effect. To be noted: MCC and control cell lines, CellTiter-Glo viability, 72 h; series mostly up to 46 µM. Put shortly: (§3)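 Viability readout: ATP luminescence (CellTiter-Glo) after 72 hr drug exposure at 37 degree celsius. Dose-response format was 8 points for NPC and 11 points for MIPE; data normalized to in-plate controls.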
(qHTS replaces the single test concentration by a dilution series.)

The test system of another assay is MCC-26. Described as above. To be noted: MCC and control cell lines, CellTiter-Glo viability, 72 h; series mostly up to 46 µM. Put shortly: as §3
Another assay relates to MKL-1. Described as above. To be noted: MCC and control cell lines, CellTiter-Glo viability, 72 h; series mostly up to 46 µM. Put shortly: as §3
For the next assay, the system named is MKL-2. Described as above. To be noted: MCC and control cell lines, CellTiter-Glo viability, 72 h; series mostly up to 46 µM. Summed up:
as §3

For a further assay, the system named is UISO. The description is as above. The settings on record: MCC and control cell lines, CellTiter-Glo viability, 72 h; series mostly up to 46 µM. Summed up: as §3
Another assay relates to WaGa. The description is as above. The settings on record: MCC and control cell lines, CellTiter-Glo viability, 72 h; series mostly up to 46 µM. Put shortly:
as §3

Another assay relates to C33A. Put plainly: Primary qHTS to identify gynecologic anti-cancer compounds using libraries of approved drugs and bioactive compounds (AID 1345084). Also: % is scaled to controls: 0 for no effect and ±100 for the full control effect; nearly all actives have a fitted effect of over 55% in size. The settings on record: Gynecologic cancer cell panel viability, ATPlite luminescence, 48 h; series mostly up to 57.5 µM. Put shortly: (§4)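 Cells, 1,000 per well, were allowed to settle for 16 h at 37 C before compound addition. Five concentrations were tested for 48 h, and viability was read by ATPlite luminescence after 15 min at room temperature.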

For a further assay, the system named is CAOV3. The description is as above. To be noted: Gynecologic cancer cell panel viability, ATPlite luminescence, 48 h; series mostly up to 57.5 µM. Put shortly: as §4
In a further assay the test system is HEK293. Put plainly: Cytotoxic Profiling of Annotated Libraries Using Quantitative High-Throughput Screening (AID 1296008). Also: nearly all actives have a fitted effect of over 60% in size. As to max response: % is scaled to controls: 0 for no effect and ±100 for the full control effect. The settings on record: Five cell lines viability, CellTiter-Glo ATP luminescence, 48-72 h; max response: hits give low values. Put shortly:
as §2

For assay [3], the system named is HACAT. Put plainly: qHTS assay to identify novel small-molecules to repurpose for Merkel cell carcinoma treatment (AID 1296009). Also: nearly all actives have a fitted effect of over 60% in size. Also: potency is read from the fitted curve at half-maximal effect. To be noted: MCC and control cell lines, CellTiter-Glo viability, 72 h; at 44.8 µM (top of the series) unless noted. Summed up: as §3
Assay [4] deals with NIH3T3. The description is as above. To be noted: MCC and control cell lines, CellTiter-Glo viability, 72 h; at 44.8 µM (top of the series). Put shortly: as §3
The subject of the next assay is HEK293T. The assay is described as above. The settings on record: MCC and control cell lines, CellTiter-Glo viability, 72 h; at 44.8 µM (top of the series) unless noted. Put shortly: as §3

Inconclusive results are not listed. Values without a mark were called inactive. Calls of active or inactive are those of the source. Calls follow the shape of the dose curve; as a rule, active = well fitted curve in the direction sought with a large enough effect; inconclusive = small, poorly fitted or top-dose-only effect, or another doubt; inactive = no such curve, though single readings can be large; an effect the other way counts as inactive or inconclusive.

Regarding `COc1ccc(-c2cc(C(F)F)nn2-c2ccc(S(N)(=O)=O)cc2)cc1F`, the Potency result in the assay with TAB109, in the assay on TAB113, in the assay with TAB165, with W2, in the assay with MCC-13 and in the assay with MCC-26 was “inactive” in each case. The Potency result with MKL-1, with MKL-2, with UISO, in the assay on WaGa, in the assay with C33A and with CAOV3 was “inactive” in each case. For the same compound, the max response with CRL-7250 was 2.74%; in the assay with HaCat [1], -0.189%; with KB-3-1, 15.2%; in the assay with NIH3T3 [2], 1.89%.
With `CC(=O)Nc1ccc(CC(=O)O)cc1`, the Potency result with TAB109, in the assay with TAB113, in the assay on TAB165, in the assay with W2, with MCC-13 and with MCC-26 was “inactive” throughout. Further, the Potency entry in the assay on MKL-1, with MKL-2, in the assay with UISO, in the assay on WaGa, with C33A and in the assay on CAOV3 was “inactive” each time. Besides, the max response in the assay on HEK293 was 0.0311%; with KB-3-1, -17.4%; with NIH3T3 [2], -0.623%. The outcome in the assay with HaCat [1] and with HACAT [3] was inactive.
Regarding `FC(F)(F)C(F)(F)C(F)(F)C(F)(F)C(F)(F)C(F)(F)C(F)(F)C(F)(F)Br`, the Potency entry with TAB109, with TAB113, in the assay on TAB165, with W2, in the assay on MCC-13 and in the assay on MCC-26 was “inactive” each time. Besides, the Potency entry in the assay with MKL-1, with MKL-2, with UISO, with WaGa, in the assay on C33A and in the assay on CAOV3 was “inactive” throughout. In addition, the max response in the assay on HEK293 is 0.523%; in the assay on KB-3-1 it was 13.3%; in the assay with NIH3T3 [2], -4.33%. Moreover, the compound was called inactive with HaCat [1] and in the assay with HACAT [3].
For the compound `CC(C)(Cc1c[nH]c2ccccc12)NCC(O)COc1ccccc1C#N` (stereo unspecified), the Potency is 10 µM (active) in the assay with TAB109, 12.6 µM (active) in the assay with TAB165 and 3.79 µM (active) in the assay on W2. Also, the max response in the assay with CRL-7250 is -4.9%; in the assay with HaCat [1], -15.6%; in the assay with KB-3-1, 19.5%; with NIH3T3 [2] it was -8.73%. The Potency entry in the assay with MCC-13, in the assay on MCC-26, in the assay on MKL-1, in the assay on MKL-2, in the assay on C33A and with CAOV3 was “inactive” in each case.
For `CC[N+](C)(CC)CCOC(=O)C(O)(c1ccccc1)C1CCCCC1` (stereo unspecified), the Potency entry with TAB109, in the assay with TAB113, with TAB165, in the assay on MCC-13, in the assay with MCC-26 and in the assay on MKL-1 was “inactive” throughout. The Potency result in the assay on MKL-2, with UISO, in the assay with WaGa, in the assay on C33A and in the assay on CAOV3 was “inactive” throughout. Besides, the max response in the assay with CRL-7250 was -11.2%; with NIH3T3 [2], -5.74%. The compound was called inactive in the assay on HaCat [1] and in the assay with HACAT [3].
Consider `C[C@@H](O)[C@H]1C(=O)N2C(C(=O)O)=C([C@H]3CCCO3)S[C@H]12`, for which the figures for the max response with HEK293 and in the assay on KB-3-1 were -1.4% and 3.93%, respectively. Besides, the result with HaCat [1], with NIH3T3 [2], with HACAT [3] and in the assay on NIH3T3 [4] was inactive. For the same compound, the Potency result with MCC-13, in the assay on MCC-26, with MKL-1, in the assay on MKL-2, with UISO and in the assay with WaGa was “inactive” throughout. Moreover, the Potency result with C33A is “inactive”.
As for `C[N+]1(CC2COC(c3ccccc3)(C3CCCCC3)O2)CCCCC1` (stereo unspecified), the Potency in the assay on TAB109 is 6.31 µM (active); in the assay with TAB113, 5.01 µM (active); with TAB165 it was 5.01 µM (active); in the assay on W2, 5.36 µM (active); in the assay on MKL-1, 10.6 µM (active); in the assay on MKL-2, 5.96 µM (active). Also, the Potency in the assay on WaGa is 18.8 µM (active). For the same compound, the max response with CRL-7250 was -1.29%; in the assay on HaCat [1], 3.15%; in the assay with KB-3-1, -6.02%; in the assay on NIH3T3 [2] it was -8.34%. Also, the Potency entry in the assay with MCC-13, with MCC-26 and with C33A was “inactive” in each case.
In the case of `c1ccc(-c2nc[nH]c2-c2ccccc2)cc1`, the Potency result with TAB109, in the assay with TAB113, with TAB165, in the assay on W2, in the assay with MCC-13 and in the assay on MCC-26 was “inactive” each time. In addition, the Potency result with MKL-1, with MKL-2, in the assay with UISO and in the assay with WaGa was “inactive” each time. In addition, the max response in the assay with CRL-7250 is -18.7%; in the assay on HaCat [1], -29.5%; with KB-3-1, 23.6%; in the assay on NIH3T3 [2] it was -7.14%.
For the compound `CCCCNc1ccc(C(=O)OCCOCCOCCOCCOCCOCCOCCOCCOCCOC)cc1`, the Potency result in the assay with TAB109, in the assay with TAB113, in the assay on W2, in the assay with MCC-13, in the assay with MCC-26 and with MKL-1 was “inactive” throughout. Also, the Potency result in the assay on MKL-2, in the assay on C33A and with CAOV3 was “inactive” each time. The max response in the assay on CRL-7250 is -14.1%; with HaCat [1], 0.553%; in the assay on KB-3-1 it was -13.9%; with NIH3T3 [2] it was -8.1%.
In the case of `C[C@@H](O)[C@H]1C(=O)N2C(C(=O)O)=C(S[C@@H]3CN[C@H](CNS(N)(=O)=O)C3)[C@H](C)[C@H]12`, the Potency entry in the assay with TAB109, with TAB113, in the assay on TAB165, in the assay on W2, in the assay with MCC-13 and with MCC-26 was “inactive” in each case. Moreover, the Potency result in the assay on MKL-1, in the assay with MKL-2, with UISO, with WaGa and with C33A was “inactive” throughout. Besides, the max response in the assay with CRL-7250 is -1.21%; in the assay with NIH3T3 [2], 3.07%. The outcome with HaCat [1] and with HACAT [3] was inactive.
Take `O=C1OC2(c3ccccc31)c1cc(Br)c(O)c(Br)c1Oc1c2cc(Br)c(O)c1Br`: the outcome in the assay on HEK293, with HaCat [1], with HACAT [3] and in the assay with HEK293T was inactive. The max response was -24.7% in the assay with KB-3-1 and -4.74% with NIH3T3 [2]. Further, the Potency entry in the assay with MCC-13, with MCC-26, in the assay with MKL-1, in the assay on MKL-2, in the assay with UISO and with WaGa was “inactive” in each case. The Potency result in the assay on C33A and in the assay with CAOV3 was “inactive” each time.
